Records with an inconclusive call do not appear. Entries that show only a call come without a potency. A number with no mark means an inactive call. Active and inactive are the calls of the source. Calls come from the whole dose curve; as a rule, active = well fitted activation curve with a large enough effect in the repeat runs; inconclusive = weak or mixed curves; inactive = flat fitted curve, though single readings scatter.
Test: A CellTox Green Cytotoxicity Assay to monitor cytotoxicity in HepG2 cells - 16 hour (AID 1224876); note: nearly all actives have a fitted effect of over 45% in size
Settings: CellTox Green fluorescence; series mostly up to 76.8 µM
Method in brief: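 Continuous culture of HepG2 cells with a membrane-impermeant DNA dye; rising fluorescence marks dead cells. Compound exposure lasted up to 40 h at 37 C, with reads every 8 h from 0 h.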

Structure (SMILES) | Potency | cytotoxicity increase
Cc1ccc2c(c1)CCCN2 | inactive | 
O=C(NC(Cc1cc(=O)[nH]c2ccccc12)C(=O)O)c1ccc(Cl)cc1 (stereo not drawn) | inactive | 
CC(C)(C)C1(CCc2ccc(Cl)cc2)CO1 (stereo not drawn) | inactive | 
CC(C)(O)CCc1ccccc1 | inactive | 
Cc1ccc(N(CCO)CCO)cc1 | inactive | 
CSCC[C@H](NC(=O)[C@H](Cc1c[nH]c2ccccc12)NC(=O)CCNC(=O)OC(C)(C)C)C(=O)N[C@@H](CC(=O)O)C(=O)N[C@@H](Cc1ccccc1)C(N)=O | inactive | 
O=CNNC=O | inactive | 
O=C(O)CO | inactive | 
CCOc1ncc(F)c(=O)[nH]1 | inactive | 
O=C(O)CNC(=O)c1ccccc1I | inactive | 
Cc1cc(CCC(=O)OCCOCCOCCOC(=O)CCc2cc(C)c(O)c(C(C)(C)C)c2)cc(C(C)(C)C)c1O | inactive | 
COc1cc(C(C)=O)ccc1OCCCN1CCC(c2noc3cc(F)ccc23)CC1 | inactive | 
Nc1ccn([C@H]2CS[C@@H](CO)O2)c(=O)n1 | inactive | 
CC(C)(C(=O)c1cccnc1)c1cccnc1 | inactive | 
C[C@@H]1C[C@H]2[C@@H]3CCC4=CC(=O)C=C[C@]4(C)[C@@]3(F)[C@@H](O)C[C@]2(C)[C@@]1(O)C(=O)COP(=O)(O)O | inactive | 
Cc1ccc(S(=O)(=O)NC(=O)NC2CCCCC2)cc1 | inactive | 
COC(=O)Nc1nc2ccc(C(=O)C3CC3)cc2[nH]1 | inactive | 
O=S(=O)(O)CO | inactive | 
FC(F)(F)C(F)(F)C(F)(F)C(F)(F)CCI | inactive | 

Structure (SMILES) | Potency | cytotoxicity increase
CCCCCCOC(=O)CCCCC | inactive | 
O=C(O)CCC(=O)c1ccc(-c2ccccc2)cc1 | inactive | 
CCC(CO)(CO)CO | inactive | 
C=CCOC(=O)COCCC(C)C | inactive | 
CCOC(=O)C(C)O (stereo not drawn) | inactive | 
CCCCCCCC/C=C/C(=O)O | inactive | 
CCCCCCC(CO)CCCC (stereo not drawn) | inactive | 
Nc1nc(-c2ccc([N+](=O)[O-])cc2)cs1 | inactive | 
COC(OC)OC | inactive | 
O=c1[nH]c2cc(C(F)(F)F)c(N3CCOCC3)cc2n(CP(=O)(O)O)c1=O | inactive | 
CCCCCCCCCCCCCCN(C)C |  | -1.78% [at 15.8 µM]
CCC(Cl)CC(Cl)C(Cl)C(Cl)C(Cl)C(C)Cl (stereo not drawn) |  | 7.76% [at 15.8 µM]
CCCCCCCCCCCCCCCC(=O)OCC | inactive | 
COc1ccc(CCN(C)CCCN2CCc3cc(OC)c(OC)cc3CC2=O)cc1OC | inactive | 
CCCCC[C@H](O)/C=C/[C@H]1[C@H](O)CC(=O)[C@@H]1C/C=C\CCCC(=O)O | inactive | 
CCCC(=O)OC(=O)CCC | inactive | 
CC[C@H]1OC(=O)[C@H](C)[C@@H](O[C@H]2C[C@@](C)(OC)[C@@H](O)[C@H](C)O2)[C@H](C)[C@@H](O[C@@H]2O[C@H](C)C[C@H](N(C)C)[C@H]2O)[C@](C)(O)C[C@@H](C)CN(C)[C@H](C)[C@@H](O)[C@]1(C)O | inactive | 
NC(=O)CCCCC(N)=O | inactive | 
CCCCCCCCCCCCCOC(=O)CCSCCC(=O)OCCCCCCCCCCCCC |  | -0.0072% [at 15.8 µM]
